Data from PubChem BioAssay (NCATS).
Activity calls are given as the source filed them. The call rests on the fitted dose curve; in most records, active means well fitted curve in the direction sought with a large enough effect; inconclusive means small, poorly fitted or top-dose-only effect, or another doubt; inactive means no such curve, though single readings can be large or run the other way.

These compounds were tested against Methanococcus maripaludis chaperonin (MmCpn) (UniProt Q6LX38) (assay: High-Throughput Screening for Modulators of Cytosolic Chaperonin Activity: MmCpn Primary Screen (AID 488978)). Conditions: Purified MmCpn ATPase activity, ADP HTRF detection, 10 min; series mostly up to 76.9 µM.
Sequence of Methanococcus maripaludis chaperonin (MmCpn) (Q6LX38 1-543): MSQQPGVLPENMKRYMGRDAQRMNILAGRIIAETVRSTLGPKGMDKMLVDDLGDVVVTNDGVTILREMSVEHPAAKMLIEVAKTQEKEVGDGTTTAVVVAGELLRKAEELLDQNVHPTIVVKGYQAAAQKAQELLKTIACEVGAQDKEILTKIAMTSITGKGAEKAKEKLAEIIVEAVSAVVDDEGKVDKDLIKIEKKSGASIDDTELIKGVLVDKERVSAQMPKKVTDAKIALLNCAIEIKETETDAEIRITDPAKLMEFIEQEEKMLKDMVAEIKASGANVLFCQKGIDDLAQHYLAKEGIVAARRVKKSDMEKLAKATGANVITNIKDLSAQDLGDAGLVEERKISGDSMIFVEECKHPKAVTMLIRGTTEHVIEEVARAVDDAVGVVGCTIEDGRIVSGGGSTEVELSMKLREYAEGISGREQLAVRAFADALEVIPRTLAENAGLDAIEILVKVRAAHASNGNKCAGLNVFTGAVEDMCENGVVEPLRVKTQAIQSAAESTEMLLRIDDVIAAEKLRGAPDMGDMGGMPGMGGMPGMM
From the text: Chaperonins are key components of the cellular chaperone machinery. These large complexes consist of two stacked 7-9 membered rings, each containing a central cavity. Substrates are folded within the cavity in an ATP-dependent manner. TRiC is a complex of eight different, essential proteins. As each of the genes encoding the eight subunits is essential for cell viability and no protocol has been developed to overexpress this enzyme to high levels, several groups have turned to the archaeal homolog of TRiC from Methanococcus maripaludis (MmCpn) as a model system for the study of the type II chaperonin family.
MmCpn was kindly provided by the laboratory of Judith Frydman.
1. Dispense 1.5 ul enzyme of either TriC at 100 nM or MmCpn at 50 nM final concentration.
2. Transfer 23 nl of compound to plate, incubate 5 min at RT.
3. 1.5 ul ATP at 30 uM at final concentration dispensed into plate.
4. Incubate for 10 minutes at 37C (MmCPN), 30C (TriC).
5. 3 ul of the Cisbio ADP Transcreener HTRF detection reagent prepared according to protocol dispensed into plate.
6. Incubate for 5 minutes.
7. Read using EnVision plate reader at Excitation = 320nm and Emission = 590nm, 665nm

| Compound | outcome |
| --- | --- |
| OC(CN1CCC(Cc2ccc(F)cc2)CC1)c1ccc(Cl)cc1 (stereo not given) | inactive |
| CC(=O)Oc1ccccc1C(=O)O | inactive |
| CCn1cc(C(=O)O)c(=O)c2cc(F)c(N3CCNC(C)C3)c(F)c21 (stereo not given) | inactive |
| Cn1cnc([N+](=O)[O-])c1Sc1ncnc2nc[nH]c12 | inactive |
| CCN(CC)CCCC(C)Nc1ccnc2cc(Cl)ccc12 (stereo not given) | inactive |
| CCC(C)N(C)C(=O)c1cc2ccccc2c(-c2ccccc2Cl)n1 (stereo not given) | inactive |
| CC(C[N+](C)(C)C)OC(N)=O (stereo not given) | inactive |
| NCCCC(N)(C(=O)O)C(F)F (stereo not given) | inactive |
| NS(=O)(=O)c1cc2c(cc1Cl)NC=NS2(=O)=O | inactive |
| Nc1nc2ccc(OC(F)(F)F)cc2s1 | inactive |
| N[C@@H]1CONC1=O | inactive |
| NC[C@H](O)c1ccc(O)c(O)c1 | inactive |
| Cc1[nH]c(=O)c(C#N)cc1-c1ccncc1 | inactive |
| O=c1[nH]cnc2[nH]ncc12 | inactive |
| NCCc1ccc(O)c(O)c1 | inactive |
| CC(C)(C)NCC(O)c1ccc(O)c(CO)c1 (stereo not given) | inactive |
| CCOC(=O)C1=C[C@]2(CC)CCCN3CCc4c(n1c1ccccc41)[C@@H]32 | inactive |
| Cc1oncc1C(=O)Nc1ccc(C(F)(F)F)cc1 | inactive |
| O=c1n(CCCN2CCN(c3cccc(Cl)c3)CC2)nc2ccccn12 | inactive |
| OC(CCN1CCCCC1)(c1ccccc1)C1CC2C=CC1C2 (stereo not given) | inactive |

| Compound | outcome |
| --- | --- |
| O=C(Nc1nc2ccccc2n1CCN1CCOCC1)c1cccc([N+](=O)[O-])c1 | inactive |
| Cc1ccc(N(CC2=NCCN2)c2cccc(O)c2)cc1 | inactive |
| Cc1cc2c(C(C)C)c(O)c(O)c(C=O)c2c(O)c1-c1c(C)cc2c(C(C)C)c(O)c(O)c(C=O)c2c1O | inactive |
| O=C(O)COCCN1CCN(C(c2ccccc2)c2ccc(Cl)cc2)CC1 (stereo not given) | inactive |
| CC(C)NCC(O)COc1ccc(COCCOC(C)C)cc1 (stereo not given) | inactive |
| CCCC(CCC)C(=O)O | inactive |
| NC(=O)c1cnccn1 | inactive |
| C1COC(NC(C2CC2)C2CC2)=N1 | inactive |
| N=c1nc(N2CCCCC2)cc(N)n1O | inactive |
| Cc1ccccc1C(OCCN(C)C)c1ccccc1 (stereo not given) | inactive |
| Clc1cccc(Cl)c1NC1=NCCN1 | inactive |
| CNC[C@H](O)c1cccc(O)c1 | inactive |
| c1ccc([C@H]2CN3CCSC3=N2)cc1 | inactive |
| Cc1[nH]c(=O)c(C#N)cc1-c1ccc2nccn2c1 | inactive |
| NNCCc1ccccc1 | inactive |
| Oc1ccc(C2CNCCc3c2cc(O)c(O)c3Cl)cc1 (stereo not given) | inactive |
| CN1CCN(CCCN2c3ccccc3Sc3ccc(C(F)(F)F)cc32)CC1 | inactive |
| C[C@]12CCC(=O)C=C1CC[C@@H]1[C@@H]2[C@@H](O)C[C@@]2(C)[C@H]1CC[C@]2(O)C(=O)CO | inactive |
| O=C1CCC(N2C(=O)c3ccccc3C2=O)C(=O)N1 (stereo not given) | inactive |
| Nc1ccc(S(=O)(=O)Nc2ccnn2-c2ccccc2)cc1 | inactive |
